Reference: PubChem BioAssay (EPA / NIEHS)
“And” between values parts separate entries of the source, which are not always exact repeats. Equal values may be shown once. The source holds several records for some structures; these can differ, active in one and inactive in another. The source made the active and inactive calls. How the source made its calls: active means hit-call score of the fitted dose curve at least 0.9, where 1 is the maximum; inactive means score below 0.9.

Experiments:
[1] = BSK_MyoF_SRB: Viability Assessment in the BioMAP Diversity Plus: MyoF Assay (AID 2284267); conditions: primary human lung fibroblasts;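 further: total protein by SRB absorbance in parallel cultures as cytotoxicity measure; cells assessed 24 h after compound addition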
Method in brief: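 Lung fibroblast cultures, 24 h post-dose; fix 10% TCA, stain 0.1% SRB, read 560 nm. Signal = total protein as cytotoxicity measure; fitted relative to DMSO negative control.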

[2] = read-out: Matrix Metallopeptidase 1 (MMP1), MMP1 (gene 4312); assay: BSK_MyoF_MMP1: BioMAP Diversity Plus: MyoF Assay for Matrix Metallopeptidase 1 (MMP1) Biomarker Activity (AID 2284268); conditions: primary human lung fibroblasts
Method in brief: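 Human lung fibroblasts (MyoF system) exposed to chemical for 24 h in 96-well format; MMP1 biomarker quantified by ELISA, with activity fitted in the positive direction relative to DMSO baseline.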

[3] = read-out: TIMP metallopeptidase inhibitor 1 (TIMP1), TIMP1 (gene 7076); assay: BSK_MyoF_TIMP1: BioMAP Diversity Plus: MyoF Assay for TIMP metallopeptidase inhibitor 1 (TIMP1) Biomarker Activity (AID 2284269); conditions: primary human lung fibroblasts
Method in brief: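 TIMP-1 levels were determined by ELISA in human lung fibroblasts treated for 24 h. DMSO served as negative control and baseline for upward curve fitting.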

KRT18 (gene 3875) [4] = assay: BSK_BF4T_Keratin818: BioMAP Diversity Plus: BF4T Assay for Keratin 818 Biomarker Activity (AID 2284266); conditions: primary human bronchial epithelial cells with fibroblasts
Method in brief: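 Keratin 8/18 levels quantified by ELISA after 24 h chemical treatment of bronchial epithelial cell/dermal fibroblast co-cultures, fitted in positive direction relative to DMSO. Parallel SRB staining tracks overt cytotoxicity.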

[5] = read-out: Matrix Metallopeptidase 3 (MMP3), MMP3 (gene 4314); assay: BSK_BF4T_MMP3: BioMAP Diversity Plus: BF4T Assay for Matrix Metallopeptidase 3 (MMP3) Biomarker Activity (AID 2284271); conditions: primary human bronchial epithelial cells with fibroblasts
Method in brief: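 MMP-3 level read by ELISA after 24 h chemical exposure of bronchial epithelial cell/dermal fibroblast co-cultures, fitted upward relative to DMSO. Parallel cultures stained with 0.1% SRB after TCA fixation gauge overt cytotoxicity.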

[6] = read-out: Tissue plasminogen activator (tPA), PLAT (gene 5327); assay: BSK_BF4T_tPA: BioMAP Diversity Plus: BF4T Assay for Tissue plasminogen activator (tPA) Biomarker Activity (AID 2284272); conditions: primary human bronchial epithelial cells with fibroblasts
Method in brief: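 tPA level quantified by ELISA at 24 h post-treatment in bronchial epithelial/dermal fibroblast co-cultures, gain of signal scored against DMSO baseline. Parallel cultures stained with 0.1% SRB (560 nm) to flag overt cytotoxicity.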

[7] = read-out: Plasminogen Activator Inhibitor-1 (PAI1), SERPINE1 (gene 5054); assay: BSK_BF4T_PAI1: BioMAP Diversity Plus: BF4T Assay for Plasminogen Activator Inhibitor-1 (PAI1) Biomarker Activity (AID 2284273); conditions: primary human bronchial epithelial cells with fibroblasts
Method in brief: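 PAI-1 levels quantified by ELISA 24 h post-dosing in bronchial epithelial cell plus dermal fibroblast cultures. Signal gain referenced to DMSO baseline. Sulforhodamine B total-protein staining of parallel wells checked cytotoxicity.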

[8] = read-out: urokinase Plasminogen Activator (uPA), PLAU (gene 5328); assay: BSK_BF4T_uPA: BioMAP Diversity Plus: BF4T Assay for urokinase Plasminogen Activator (uPA) Biomarker Activity (AID 2284275); conditions: primary human bronchial epithelial cells with fibroblasts
Method in brief: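 uPA levels measured by ELISA at 24 hours in BF4T cultures (bronchial epithelial cells plus dermal fibroblasts) and compared with DMSO; cytotoxicity tracked in parallel cultures by sulforhodamine B staining.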

[9] = read-out: Interleukin-8 (IL8), CXCL8 (gene 3576); assay: BSK_IMphg_IL8: BioMAP Diversity Plus: IMphg Assay for Interleukin-8 (IL8) Biomarker Activity (AID 2284277); conditions: primary human endothelial cells with macrophages
Method in brief: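 IL-8 levels were measured by ELISA 24 h after dosing in primary human venular endothelial cell–macrophage cultures, referenced to DMSO; parallel SRB staining monitored overt cytotoxicity.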

[10] = read-out: Intercellular Adhesion Molecule 1 (ICAM1), ICAM1 (gene 3383); assay: BSK_BE3C_ICAM1: BioMAP Diversity Plus: BE3C Assay for Intercellular Adhesion Molecule 1 (ICAM1) Biomarker Activity (AID 2284278); conditions: primary human bronchial epithelial cells;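 further: cell-surface ICAM-1 protein level quantified by ELISA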
Method in brief: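 ELISA read-out of ICAM-1 on human lung bronchial epithelial primary cells, 24 h post-dosing; positive-direction curve fit, DMSO = baseline. SRB total-protein staining of parallel cultures flagged overt cytotoxicity.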

[11] = read-out: Interferon-inducible T-cell alpha chemoattractant (ITAC), CXCL11 (gene 6373); assay: BSK_BE3C_ITAC: BioMAP Diversity Plus: BE3C Assay for Interferon-inducible T-cell alpha chemoattractant (ITAC) Biomarker Activity (AID 2284279); conditions: primary human bronchial epithelial cells
Method in brief: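 The assay measures I-TAC levels by ELISA in human primary bronchial epithelial cell cultures 24 hours after chemical treatment. Values reflect signal increase over the DMSO baseline.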

[12] = read-out: Interleukin-8 (IL8), CXCL8 (gene 3576); assay: BSK_BE3C_IL8: BioMAP Diversity Plus: BE3C Assay for Interleukin-8 (IL8) Biomarker Activity (AID 2284280); conditions: primary human bronchial epithelial cells
Method in brief: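 Measured at 24 h after treatment, IL-8 from human primary bronchial epithelial cells is determined by ELISA, and the response is modelled as increasing relative to DMSO negative control.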

[13] = read-out: Epidermal growth factor receptor (EGFR), EGFR (gene 1956); assay: BSK_BE3C_EGFR: BioMAP Diversity Plus: BE3C Assay for Epidermal growth factor receptor (EGFR) Biomarker Activity (AID 2284281); conditions: primary human bronchial epithelial cells
Method in brief: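 Measured 24 h after dosing in primary human bronchial epithelial cultures, EGFR was read by ELISA; gain of signal over DMSO control defined activity.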

KRT18 (gene 3875) [14] = assay: BSK_BE3C_Keratin818: BioMAP Diversity Plus: BE3C Assay for Keratin 818 Biomarker Activity (AID 2284282); conditions: primary human bronchial epithelial cells
Method in brief: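 ELISA read-out of Keratin 8/18 in BE3C human bronchial epithelial cultures, 24 h post-dosing; positive-direction fit vs DMSO baseline.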

[15] = read-out: Plasminogen activator inhibitor-1 (PAI1), SERPINE1 (gene 5054); assay: BSK_CASM3C_PAI1: BioMAP Diversity Plus: CASM3C Assay for Plasminogen activator inhibitor-1 (PAI1) Biomarker Activity (AID 2284284); conditions: primary human coronary artery smooth muscle cells
[16] = read-out: Vascular cell adhesion molecule 1 (VCAM1), VCAM1 (gene 7412); assay: BSK_IMphg_VCAM1: BioMAP Diversity Plus: IMphg Assay for Vascular cell adhesion molecule 1 (VCAM1) Biomarker Activity (AID 2284286); conditions: primary human endothelial cells with macrophages
Method in brief: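 ELISA read-out of VCAM-1 on venular endothelial cell/macrophage co-cultures at 24 h post-treatment, with DMSO as baseline and positive-direction fitting. Parallel sulforhodamine B total-protein staining (560 nm) served as the overt cytotoxicity measure.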

[17] = read-out: TIMP metallopeptidase inhibitor 2 (TIMP2), TIMP2 (gene 7077); assay: BSK_hDFCGF_TIMP2: BioMAP Diversity Plus: hDFCGF Assay for TIMP metallopeptidase inhibitor 2 (TIMP2) Biomarker Activity (AID 2284289); conditions: primary human foreskin fibroblasts
Method in brief: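 Primary human foreskin fibroblasts in the hDFCGF system, dosed for 24 h; TIMP-2 level measured by ELISA, fitted in the positive direction against DMSO; cytotoxicity checked in parallel by sulforhodamine B total protein staining.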

[18] = read-out: Interleukin-1 alpha (IL1a), IL1A (gene 3552); assay: BSK_IMphg_IL1a: BioMAP Diversity Plus: IMphg Assay for Interleukin-1 alpha (IL1a) Biomarker Activity (AID 2284290); conditions: primary human endothelial cells with macrophages
Method in brief: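 IL-1α is quantified by ELISA at 24 h in the endothelial/macrophage IMphg co-culture, with gain of signal fitted relative to DMSO. Parallel SRB total-protein staining flags overt toxicity.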

[19] = read-out: Macrophage colony-stimulating factor (MCSF), CSF1 (gene 1435); assay: BSK_IMphg_MCSF: BioMAP Diversity Plus: IMphg Assay for Macrophage colony-stimulating factor (MCSF) Biomarker Activity (AID 2284293); conditions: primary human endothelial cells with macrophages
Method in brief: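 M-CSF was measured by ELISA in human venular endothelial cell/macrophage co-cultures dosed for 24 hours. Sulforhodamine B staining of parallel cultures assessed cytotoxicity; data fitted against DMSO baseline.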

[20] = read-out: Interleukin-10 (IL10), IL10 (gene 3586); assay: BSK_IMphg_IL10: BioMAP Diversity Plus: IMphg Assay for Interleukin-10 (IL10) Biomarker Activity (AID 2284294); conditions: primary human endothelial cells with macrophages
Method in brief: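 IL-10 read by ELISA after 24 h chemical exposure of primary human venular endothelial cell/macrophage cocultures, with DMSO as baseline. Parallel SRB staining (560 nm) gauged overt cytotoxicity.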

Measured: AC50

CCCCC(CC)COP(=O)(Oc1ccccc1)Oc1ccccc1 (configuration not stated)
active: [1] 8.43 µM | [2] 5.32 µM | [3] 6.48 µM

CCCCOCCOP(=O)(OCCOCCCC)OCCOCCCC
inactive: [1] | [2] | [3]

CC(Cl)CN(C)C (configuration not stated)
inactive: [1] | [2] | [3]

CCOP(=S)(S)OCC
inactive: [1] | [2] | [3]

CC(C)Nc1ccc(Nc2ccccc2)cc1
inactive: [2]
active: [1] 20 µM | [3] 20 µM

NC(=O)C(F)(F)C(F)(F)F
inactive: all assays above

OCC(F)(F)OC(F)(F)C(F)(F)OC(F)(F)C(F)(F)OC(F)(F)F
inactive: KRT18 (gene 3875) [4] | [5] | [6] | [7] | [8] | [9] | [10] | [11] | [12] | [13] | KRT18 (gene 3875) [14] | [15] | [16] | [17]
active: [1] 21.9 µM and 21.6 µM | [2] 19.9 µM and 18.3 µM | [3] 22.3 µM and 27.8 µM | [7] 25.6 µM | [16] 47.7 µM | [18] 26.6 µM and 47.5 µM | [19] 43 µM and 18.8 µM | [20] 45.9 µM and 42.6 µM

COC(=O)C(F)(F)C(F)(F)OC(F)(C(F)(F)F)C(F)(F)OC(F)=C(F)F (configuration not stated)
active: [9] 1.61 µM and 1.92 µM | [11] 3.93 µM and 4.84 µM
inactive: all other assays above

O=C(O)C(F)(F)C(F)(F)C(=O)O
inactive: all assays above
